Screening data deposited in PubChem BioAssay by National Center for Advancing Translational Sciences (NCATS).
Only some compounds are listed: those with a hit (about 2.4% of all), similar ones and a draw of the others.
Pol beta inh: qHTS Assay for Inhibitors of DNA Polymerase Beta; 1.3% of 340,000 active; P06746; Potency, µM (top dose mostly 114 µM), for the others: top-dose activity change, negative = inhibition, hits mostly inhibitors; Pol beta primer extension/strand displacement, fluorescence kinetic; note: % is set by controls: 0 for no effect and ±100 for the full control effect
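Curves were derived by four-parameter Hill fits of normalized qHTS data. The kinetic fluorescent primer-extension read was taken at 0 and 10 min after 50 nM substrate, following a 15 min room-temperature preincubation of 10 nM enzyme with compounds.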
TDP1 inh: qHTS Assay for Inhibitors of Tyrosyl-DNA Phosphodiesterase (TDP1); Tyrosyl-DNA phosphodiesterase 1 (Homo sapiens), Q9NUW8; recombinant TDP1, AlphaScreen DNA substrate cleavage; AID 485290, 2010; Potency, µM (titrated, usually from 130 µM), for the others: at the highest dose activity change, negative = inhibition, usual class: inhibitors; 0.28% of 350,000 active; note: % is set by controls: 0 for no effect and ±100 for the full control effect; nearly all actives have a fitted effect of over 40% in size
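Enzyme-compound mixtures sat 15 min at room temperature, followed by a 5 min reaction with 15 nM final substrate and 10 min with AlphaScreen beads. Recombinant human Tdp1 was used at 1 nM final.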
Pol iota inh: qHTS for Inhibitors of Polymerase Iota; Pol iota fluorescent replication assay, 10 min; 1% of 390,000 active; Potency, µM (highest dose often 115 µM), for the others: at the highest dose activity, negative = inhibition, actives largely listed as inhibitors; DNA polymerase iota (Homo sapiens), Q9UNA4
Target sequence (Q9UNA4 whole entry, looked up): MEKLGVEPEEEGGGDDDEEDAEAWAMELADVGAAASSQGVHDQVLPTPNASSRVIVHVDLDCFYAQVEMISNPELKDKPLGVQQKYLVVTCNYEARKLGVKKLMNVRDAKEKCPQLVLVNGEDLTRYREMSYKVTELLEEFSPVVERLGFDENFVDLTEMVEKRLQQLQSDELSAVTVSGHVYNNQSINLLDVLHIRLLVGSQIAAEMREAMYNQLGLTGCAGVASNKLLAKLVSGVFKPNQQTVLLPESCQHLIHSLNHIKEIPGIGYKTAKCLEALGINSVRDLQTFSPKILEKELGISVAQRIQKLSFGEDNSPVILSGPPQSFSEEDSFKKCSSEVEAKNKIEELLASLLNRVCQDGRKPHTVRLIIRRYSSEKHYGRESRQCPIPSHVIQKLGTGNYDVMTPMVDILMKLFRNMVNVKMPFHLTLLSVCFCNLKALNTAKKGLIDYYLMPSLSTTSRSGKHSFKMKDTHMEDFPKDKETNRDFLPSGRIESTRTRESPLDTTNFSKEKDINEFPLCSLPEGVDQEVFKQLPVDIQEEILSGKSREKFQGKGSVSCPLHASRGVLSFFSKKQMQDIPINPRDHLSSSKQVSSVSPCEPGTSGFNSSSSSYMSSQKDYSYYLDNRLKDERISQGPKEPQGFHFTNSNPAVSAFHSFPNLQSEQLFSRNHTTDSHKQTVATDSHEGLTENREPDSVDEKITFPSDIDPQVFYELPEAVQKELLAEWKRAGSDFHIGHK
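Pol iota at 10 nM preincubated 15 min with compounds at room temperature; reaction started with fluorescent substrate, 50 nM final. Fluorescence read kinetically at 0 and 10 min; buffer-only wells as negative control.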
Pol kappa inh: qHTS for Inhibitors of Polymerase Kappa; Potency, µM (titrated, usually from 107 µM), without a hit: top-dose activity, negative = inhibition, usual class: inhibitors; AID 588579, 2011; purified Pol kappa, fluorescent DNA synthesis assay, 10 min; 0.53% of 400,000 active; note: % is set by controls: 0 for no effect and ±100 for the full control effect
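Pol kappa 10 nM + cpd, 15 min RT; start w/ substrate 50 nM final; fluorescence kinetic read, 0 and 10 min. Neg ctrl: buffer, no enzyme.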
Pol eta inh: qHTS for Inhibitors of Polymerase Eta | recombinant Pol eta, fluorescent DNA replication assay | AID 588591, 2011 | Potency, µM (top dose mostly 114 µM), without a hit: at the top dose activity change, negative = inhibition, actives largely listed as inhibitors | 1.2% of 390,000 active | DNA polymerase eta (Homo sapiens), Q9Y253; note: % is set by controls: 0 for no effect and ±100 for the full control effect
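Fluorescent replication assay: 50 nM final substrate added after a 15 min room-temperature compound preincubation with 10 nM enzyme. Signal taken at 0 min and again at 10 min.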
FEN1 inhibitor: qHTS Assay for the Inhibitors of Human Flap endonuclease 1 (FEN1). AID 588795, 2011. Potency, µM (top dose mostly 114 µM), without a hit: at the highest dose activity change, negative = inhibition, hits mostly inhibitors. Recombinant FEN1 flap cleavage, fluorescence, 15 min. P39748. 0.35% of 390,000 active; note: % is set by controls: 0 for no effect and ±100 for the full control effect; nearly all actives have a fitted effect of over 65% in size
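Reaction started by adding substrate (50 nM final) to 10 nM enzyme after 15 min room-temperature compound preincubation. Reads at 0 and 15 min, with data normalized and fitted to a four-parameter Hill equation.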
Numbers without * were called inactive; ? = inconclusive; / = no result shown; [ ] = another dose, or the depositor's remark. Calls come from the whole dose curve; as a rule, active = well fitted curve in the direction sought with a large enough effect; inconclusive = small, poorly fitted or top-dose-only effect, or another doubt; inactive = no such curve, though single readings can be large; an effect the other way counts as inactive or inconclusive. Potency is the fitted concentration of half-maximal effect.

SMILES	Pol beta inh	TDP1 inh	Pol iota inh	Pol kappa inh	Pol eta inh	FEN1 inhibitor
CCC[C@H]1COCCS(=O)(=O)N1Cc1cccc(F)c1	/	/	28.8%	-14.2%	/	-7.0%
CC1CCC2C(=O)OC(COc3ccc(C(C)(C)C)cc3)CN2C1c1ccc(Br)cc1 (stereo not given)	/	6.9%[21 µM]	/	/	/	/
O=c1cc(O)c2ccc(O)cc2o1	2.1%	-6.4%	10.3%	-12.5%	3.1%	3.6%
CC[C@H](C)/C=C/C1=CC2=C(Cl)C(=O)[C@@]3(C)OC(=O)C(C(=O)[C@H](C)[C@@H](C)O)=C3C2=CO1	/	/	?	?	17.8µM*	?
CCc1ccc([C@@H]2CC=C(C(=O)O)[C@H](c3ccccc3)N2S(=O)(=O)c2ccc(C)cc2)cc1	/	2.1%	-12.9%	-24.9%	1.6%	8.4%
Cn1cc(S(=O)(=O)c2ccccc2)c(=O)c2cc(F)c(N3CCN(c4ccc(F)cc4)CC3)cc21	7.1%	-2.5%	-15.1%	-12.2%	-17.4%	-8.4%
Cc1oc(C)c2c(=O)ccc3c(c12)OC(N)=C(C#N)C3c1ccc(F)cc1 (stereo not given)	20µM*	1.1%	?	?	?	-22.0%
COc1ccc(/C(C)=N/Nc2cccc(C(=O)O)c2)cc1OC	-23.6%	-3.0%	56.3%	-18.0%	?	0.5%
COc1cc(N(C)C)ccc1C=c1c2ccccc2n2c1cc(-c1ccccc1)[n+]2C	/	/	?	?	22.4µM*	7.94µM*
Cc1cc2c(n1-c1ccc(C(=O)O)cc1)CCCCC2	2.51µM*	/	/	/	/	/
CCCCC(O)C(=O)Nc1cc(C(F)(F)F)ccc1Cl (stereo not given)	/	-5.0%	/	/	/	/
COc1cccc(NC(=O)CN2C(=O)CSc3ccc(S(=O)(=O)N4CCCC4)cc32)c1	-2.9%	2.6%	6.3%	-11.5%	-12.6%	3.7%
COc1ccc(-c2nn(-c3ccccc3)cc2C(=O)Nc2nccs2)cc1	5.0%	11.6%	6.3%	-3.0%	-5.0%	-9.2%
Cc1ccsc1/C=N/n1c(-c2cc(-c3ccccc3)n[nH]2)n[nH]c1=S	11.2µM*	4.7%	?	?	?	-34.2%
C/C=C\C1=CCCC1Nc1ncnc2ccc(-c3c(C)noc3C)cc12 (stereo not given)	/	9.7%	/	/	/	/
COc1ncc2nc(-c3ccccc3)c(=O)n(C[C@H]3CCCO3)c2n1	/	/	/	0.2%[60.1 µM]	/	/
O=C(Nc1ccccc1Cc1ccccc1)c1ccccc1NS(=O)(=O)c1ccc(Cl)s1	?	-2.7%	-14.2%	-13.0%	79.4µM*	?
CCN(CC)S(=O)(=O)c1ccc(/C=C/C(=O)OCC(=O)Nc2ccc(S(N)(=O)=O)cc2)cc1	16.6%	0.0%	64.0%	-9.0%	-13.8%	-15.2%
CCOC(=O)c1ccccc1NC(=O)c1cc2c(=O)oc3ccc(C)cc3c2s1	3.5%	5.8%	-0.5%	-2.9%	-8.6%	-3.9%
O=[N+]([O-])c1ccccc1S(=O)(=O)Nc1ccc(-c2ccc(N3CCCC3)nn2)cc1	/	/	?	-29.9%	20µM*	7.1%
COc1cc(N(C)C)c(OC)cc1/C=C1\Cc2ccccc2C1=O	/	/	?	-8.5%	/	?
COC(=O)NC(c1ccccc1)C(C#N)C(=O)OC (stereo not given)	/	7.9%[21 µM]	/	/	/	/
O=C(NC(Cc1ccccc1)C(=O)O)/C(=C\c1ccco1)NC(=O)c1ccccc1 (stereo not given)	39.8µM*	-3.4%	?	-26.8%	14.1µM*	-2.5%
O=C(COC(=O)/C=C/c1ccc(F)cc1)Nc1ccc(Cl)cn1	2.9%	2.6%	89.3%	-3.6%	2.3%	0.9%
Cc1cccc(NC(=O)CCc2c(C)nc3c(c(C)nn3C(C)(C)C)c2C)c1C	-0.9%	5.1%	18.1%	-7.5%	-2.4%	-1.0%
SMILES	Pol beta inh	TDP1 inh	Pol iota inh	Pol kappa inh	Pol eta inh	FEN1 inhibitor
COc1ccc(-c2nc3ccccc3c(=O)n2Cc2ccc(CNC(=O)CO)cc2)cc1COc1ccc(NC(C)=O)cc1	/	79.4µM*	/	/	/	/
COc1ccc2cc(C(=O)N/N=C/c3cc(OC)c(OC)c(OC)c3)[nH]c2c1	10µM*	/	?	-52.7%	?	?
COc1ccc(N=C2S/C(=C\c3ccc(OCC(=O)O)cc3)C(=O)N2CCc2c[nH]c3ccccc23)cc1	3.98µM*	8.1%	?	15.8µM*	-18.8%	-13.3%
Cc1ccc(C(=O)NCC(c2ccc3c(c2)OCO3)N2CCOCC2)cc1C (stereo not given)	36.8%	-2.2%	-9.3%	2.5%[60.1 µM]	-7.6%	-6.1%
COc1cc(OC)cc(N2C(=O)CC(N3CCC(C(=O)N4CCCCC4)CC3)C2=O)c1 (stereo not given)	20µM*	/	?	-40.8%	?	-0.7%
COc1ccc(NC(=O)CN2CCN(Cc3ccc(F)cc3)S2(=O)=O)cc1Cl	23.1%	0.0%	9.7%	-8.0%[60.1 µM]	-5.5%	-24.5%
CCOC(=O)c1sc(N2C(=O)C(O)=C(C(=O)c3ccco3)C2c2ccco2)nc1C (stereo not given)	?	3.8%	56.2µM*	?	?	-20.4%
O=C(Nc1ccncc1)Nc1cccc(Cl)c1	24.4%	2.0%[56.1 µM]	4.6%	5.4%	10.3%	15.3%
COc1cc(/C=C2\S/C(=N/S(=O)(=O)c3ccc(C)cc3)NC2=O)c([N+](=O)[O-])cc1OC	6.8%	2.6%	38.6%	-5.5%	0.9%	-16.6%
CC(NC(=O)COC(=O)c1cc([N+](=O)[O-])ccc1N1CCOCC1)c1ccc(F)cc1 (stereo not given)	/	0.5%	?	?	56.2µM*	10.4%
OC[C@H]1O[C@@H](Oc2cc(O)cc(/C=C/c3ccc(O)cc3)c2)[C@H](O)[C@@H](O)[C@@H]1O	20µM*	-2.9%	/	/	/	/
C=CC[n+]1c(/C=C2\C=Cc3cc(C)ccc3N2CC)ccc2ccccc21	31.6µM*	5.9%	?	?	?	39.8µM*
CCOc1ccc(-c2cn3c(n2)sc2cc(C(=O)NCCCN4CCCCCC4)ccc23)cc1	-1.1%	2.6%	-1.6%	-28.6%	?	-3.8%
Cc1ccc(NC(=O)C(Cc2c[nH]c3ccccc23)NC(=O)OC(C)(C)C)c(C)c1 (stereo not given)	-27.2%	/	-20.2%	-2.4%	-20.5%	-1.4%
CC1CC1C(=O)OCC(=O)Nc1ccc2[nH]c(=O)[nH]c2c1 (stereo not given)	25.1µM*	-8.2%	39.8µM*	-21.7%	50.1µM*	-31.6%
O=C1OC2(c3cc(Br)c(O)c(Br)c3Oc3c2cc(Br)c(O)c3Br)c2c(Cl)c(Cl)c(Cl)c(Cl)c21	/	21.7%	/	/	/	/
